Compound activity: PubChem, National Center for Advancing Translational Sciences (NCATS)
An excerpt weighted towards active compounds, which were near 4.7% of everything screened.
TRHR agonist: qHTS for Small Molecule Agonists and Allosteric Enhancers of Human TRH Receptor: Primary Screen for Agonists | Thyrotropin-releasing hormone receptor (Homo sapiens), P34981 | TRHR cells, calcium flux fluo-8, FDSS agonist mode | activation, % at 2 µM | 0.18% of 360,000 active; further: 0% is about no effect
Target sequence (P34981 whole entry, looked up): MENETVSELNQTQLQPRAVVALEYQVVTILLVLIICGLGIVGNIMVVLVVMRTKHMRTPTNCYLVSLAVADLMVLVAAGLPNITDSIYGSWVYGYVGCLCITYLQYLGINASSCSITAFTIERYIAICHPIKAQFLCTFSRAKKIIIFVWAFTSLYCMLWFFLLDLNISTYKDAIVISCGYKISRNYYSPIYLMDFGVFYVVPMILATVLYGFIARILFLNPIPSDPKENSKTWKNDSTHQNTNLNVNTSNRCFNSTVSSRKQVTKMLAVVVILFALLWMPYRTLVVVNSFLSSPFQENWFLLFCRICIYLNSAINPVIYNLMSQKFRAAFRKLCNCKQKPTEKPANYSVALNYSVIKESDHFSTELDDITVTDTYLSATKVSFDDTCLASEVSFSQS
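Read-out: compound-evoked intracellular calcium rise in TRHR cells, fluo-8 dye, kinetic FDSS fluorescence at 1 s/cycle following a 10-cycle baseline. Cells cultured overnight before dye loading (30 min–1.5 h, RT).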
D1 PAM: Potentiators of Human D1 Dopamine Receptor: qHTS | HEK293 TREx D1 cells, calcium flux, dopamine EC20 potentiation | potentiation, % at 10 µM | 0.036% of 360,000 active | AID 504651, 2011; in the data active means potentiation above about 30%; further: 0% is about no effect
TRHR enhancer: qHTS for Small Molecule Agonists and Allosteric Enhancers of Human TRH Receptor: Primary Screen for Enhancers; Thyrotropin-releasing hormone receptor (Homo sapiens), P34981; TRHR cells, fluo-8 calcium fluorescence, EC20 TRH enhancement; enhancement, % at 2 µM; 0.66% of 360,000 active; AID 493056, 2011; in the data active means enhancement above about 30%; further: 0% is about no effect
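Enhancer read-out: after compound pinning and an initial kinetic agonist-mode read, an EC20 of TRH (10 nM final) was injected and fluo-8 calcium signal (Ex 480/Em 530) followed at 1 s/cycle for 100 cycles in TRHR-expressing cells.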
D1 agonist: Allosteric Agonists of the Human D1 Dopamine Receptor: qHTS; D(1A) dopamine receptor (Homo sapiens), P21728; HEK293 T-REx D1 cells, calcium flux, agonist mode; activation, % at 2 µM; 1% of 360,000 active; AID 504660, 2011; further: 0% is about no effect
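Tetracycline-induced HEK293 TREx D1 cells, force-coupled to calcium signalling, were dye-loaded with a no-wash calcium kit. Compound was pin-added after a 10 s baseline. Fluorescence was read kinetically at 1 cycle/s for 180 s, with calcium rises flagged as agonism.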
D1 antag: Antagonist of Human D 1 Dopamine Receptor: qHTS; D(1A) dopamine receptor (Homo sapiens), P21728; HEK293 TREx D1 cells, calcium flux, dopamine EC80; active compounds read low; activity change, negative = inhibition, % at 10 µM; 3.2% of 360,000 active; AID 504652, 2011; in the data active means activity change below about -30%; further: on the % scale 0 is the no-effect control and ±100 the full control effect
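Cells carrying a force-coupled, tetracycline-inducible human D1 receptor report calcium flux. Each well gets a 10 s baseline, compound with 180 s monitoring, then an EC80 dopamine stimulus with a second 180 s kinetic read.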
Active calls of the source: *; . = not tested or not shown; ! = a repeat was not active. Unless noted, no stated cut-off is given here; in the data, active means activation above about 30%; inactive means the rest.

SMILES	TRHR agonist	D1 PAM	TRHR enhancer	D1 agonist	D1 antag
COc1ccc(OC)c(CCNC(=O)Cn2nc(C)c3c(C)n(-c4ccc(C)cc4)nc3c2=O)c1	-1	-3	-2	2	1
CCOC(=O)C1CCC(CN(Cc2cccc(Br)c2)S(=O)(=O)c2ccc(C)cc2)CC1 (stereo not drawn)	2	0	-3	32*	22
Cc1ccc(S(=O)(=O)N(Cc2ccc(F)cc2)Cc2ccco2)cc1	1	-10	-7	8	-33*
COc1ccc(NS(=O)(=O)c2ccc(C(=O)N(C)Cc3cccs3)cc2)cc1	5	2	5	60*	-35*
Cc1cc(OCC(=O)Nc2sc3c(c2C#N)CCC(C)C3)ccc1Cl (stereo not drawn)	-1	10	1	0	-9
CCN(CC1COc2ccccc2O1)C(=S)Nc1ccccc1 (stereo not drawn)	1	0	-1	4	-12
COc1ccc(S(=O)(=O)n2cccc2)c(OC)c1	0	4	32*	6	12
COc1cc(NC(=O)c2n[nH]c(=O)c3ccccc23)cc(OC)c1	0	2	35*	1	-8
CC(=O)Nc1ccc(S(=O)(=O)Nc2cccc(N(C)S(C)(=O)=O)c2)cc1	0	-5	15	1	-26
Cc1cc(C(=O)COC(=O)c2ccc(N)c([N+](=O)[O-])c2)c(C)n1-c1ccc2c(c1)OCO2	0	-4	-5	7	-25
O=C(CC(NS(=O)(=O)c1ccc(Cl)cc1)c1ccco1)NCc1ccco1 (stereo not drawn)	-1	-4	-5	9	-38*
Cc1ccccc1C(=O)Nc1ccnn1C1CCN(Cc2c(C)n(C)c3ccccc23)CC1	0	-3	10	12	-34*
Cc1cccc(NS(=O)(=O)c2ccc3c(c2)CC(C)N3C(=O)C2CCC2)c1C (stereo not drawn)	2	-3	-2	13	-34*
CCOC(=O)Cc1cc(=O)[nH]c(/N=C(\N)Nc2ccc(C)c(C)c2)n1	0	-7	1	4	-44*
Cc1ccc(CNC(=O)C2CCC(=O)N2Cc2ccc(C)cc2)cc1 (stereo not drawn)	0	-4	1	1	-40*
C=CCn1c(=N)n(CC(=O)c2ccc(Br)cc2)c2ccccc21	0	3	-3	0	-18
Cc1ccccc1OCC(=O)NNC(=O)CCc1ccccc1	0	1	32*	1	6
CCOc1ccccc1C(=O)OCC(=O)Nc1ccc(OC(F)F)cc1	0	-2	-1	-4	7
COc1ccc(S(=O)(=O)NC2CC(=O)N(c3ccccc3)C2)cc1C (stereo not drawn)	0	0	2	4	-54*
CCOC(=O)/C=C/C(=O)Nc1ccc(Oc2ccccc2)cc1	-1	-7	-10	17	-36*
CC(C)CCn1cnc2c1c(=O)[nH]c(=O)n2Cc1ccccc1	0	0	2	2	10
CC1CCCCN1CCNC(=O)c1ccc2c(=O)n(CCc3ccccc3)c(=O)[nH]c2c1 (stereo not drawn)	1	-4	3	1	.
COc1cc(NC(=O)Cn2nc(C(F)(F)F)c(Br)c2C)cc([N+](=O)[O-])c1	0	-2	-4	22	-34*
COc1ccc(N(CC(=O)N/N=C/c2cccnc2)S(=O)(=O)c2ccc(C)cc2)cc1OC	0	-5	-3	3	-52*
COc1cc(C)c(S(=O)(=O)n2ccc(C)n2)cc1C	-1	-2	-14	0	-32*
SMILES	TRHR agonist	D1 PAM	TRHR enhancer	D1 agonist	D1 antag
Cc1cccc(N(C)S(=O)(=O)c2c(C(=O)N3CCCCCC3)c(C)n(C)c2C)c1	0	3	4	-1	12
CN(C)S(=O)(=O)c1ccc(C(=O)NCCSc2c(-c3ccc(Br)cc3)[nH]c3ccccc23)cc1	0	-1	0	0	10
COC(=O)CSc1ncnc2c1cnn2Cc1ccccc1	-1	-3	-2	42*	36
Cc1cc(NC(=O)Nc2cc(Cl)ccc2C)no1	2	0	5	35*	-10
COC(=O)c1c(-c2cccs2)csc1NC(=O)c1ccc(OC)c(OC)c1	1	-2	-9	3	1
N#Cc1c(-c2ccccc2)cc(-c2ccccc2)nc1SCC(O)CS(=O)(=O)Cc1ccccc1 (stereo not drawn)	1	-2	8	4	4
Cc1cccc(NC(=O)Nc2cccs2)c1C	1	-3	12	5	-3
COc1ccc(Cl)cc1N=C1NC(=O)CC(C(=O)Nc2ccccc2C(F)(F)F)S1 (stereo not drawn)	0	-2	5	-1	-2
COc1cccc(NC(=S)N2CCc3cc(OC)c(OC)cc3C2)c1	0	-2	1	3	-9
Cc1cc(NC(=O)CN2C(=O)c3ccccc3S2(=O)=O)no1	0	-4	30*	2	18
COc1ccc(OCc2nc(C#N)c(NCc3ccccc3Cl)o2)cc1	-1	-6	41*	22	-8
CC(C)CN1C(=O)NC2(CCCc3ccccc32)C1=O (stereo not drawn)	-1	11	-1	1	-80*
COC(=O)c1cc(Nc2cc(C)c3ccc(O)cc3n2)cc(C(=O)OC)c1	1	-2	32*	1	2
COc1cc(C(=O)n2nc(C)cc2C)ccc1O	0	-5	38*	0	5
COc1ccc(CCC(=O)NCCS(=O)(=O)N2CCN(c3ccccc3F)CC2)cc1	0	-15	6	11	-25
Cn1cc(CNCC2CCCO2)c(-c2ccc(Oc3ccccc3)cc2)n1 (stereo not drawn)	-2	-3	2	46*	-23
N#Cc1c(-c2ccccc2)cc(C2CC2)nc1N	-1	-8	5	31*	-12
COc1ccc(N(C(=O)/C=C\C(=O)Nc2ccc(C)cc2)C(C(=O)NCc2ccco2)c2ccc(C)cc2)cc1 (stereo not drawn)	0	0	8	-1	9
CCOc1ccc(S(=O)(=O)Nc2cccc(N(C)S(C)(=O)=O)c2)cc1	0	-6	-1	23	-39*
